# Source: PubChem (several laboratories)
# Rows were chosen to be rich in hits. Some 1.3% of all compounds tested hit in one or more screens of this group.
# BCLXL inh = Bcl-xL (human) inhibition. GST-Bcl-xL / FITC-Bim BH3 peptide fluorescence polarization. 320,000 compounds, 0.7% hits. Q07817. inhibition, % at 10.9 µM;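 active = inhibition above the mean of all tested compounds plus 3 SD, cutoff set per campaign, cut at about 30% in these data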;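 also: inhibitors lower millipolarization by displacing the labeled peptide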
# Target sequence (Q07817 whole entry, looked up): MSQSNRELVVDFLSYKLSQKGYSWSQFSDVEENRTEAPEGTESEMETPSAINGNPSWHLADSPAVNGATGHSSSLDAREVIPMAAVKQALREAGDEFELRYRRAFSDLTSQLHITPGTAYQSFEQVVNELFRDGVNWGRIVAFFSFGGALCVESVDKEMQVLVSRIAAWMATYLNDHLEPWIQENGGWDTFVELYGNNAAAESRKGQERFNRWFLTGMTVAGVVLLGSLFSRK
# E coli Lon inh = inhibitors of E. coli Lon protease | P0A9M0 | purified E. coli Lon protease, fluorescence polarization | inhibition, % at 7.94 µM | 360,000 compounds, 0.42% hits; in the data active = inhibition above about 13%, passing the limit was not always enough
# MCL1-BIM inh = MCL1-BIM-BH3 interaction inhibition (human); GST-MCL1 / FITC-Bim-BH3 fluorescence polarization; Q07820; AID 2057; inhibition, % at 10.9 µM; 320,000 compounds, 0.68% hits;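 active = inhibition above the mean inhibition of all tested compounds plus 3 SD, set per campaign, cut at about 40% in these data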;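 also: higher means more loss of mP so more displacement of Bim peptide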
# GLD-1 TGE inh = GLD-1-TGE RNA interaction inhibition (C. elegans); Q17339; purified GLD-1 + fluorescein TGE RNA, fluorescence polarization; inhibition, % at 5.96 µM; 320,000 compounds, 0.44% hits; AID 2280;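 active = percent inhibition above a per-plate cutoff, the plate mean of test compounds plus 3 SD, cut at about 30% in these data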
# Target sequence (Q17339 whole entry, looked up): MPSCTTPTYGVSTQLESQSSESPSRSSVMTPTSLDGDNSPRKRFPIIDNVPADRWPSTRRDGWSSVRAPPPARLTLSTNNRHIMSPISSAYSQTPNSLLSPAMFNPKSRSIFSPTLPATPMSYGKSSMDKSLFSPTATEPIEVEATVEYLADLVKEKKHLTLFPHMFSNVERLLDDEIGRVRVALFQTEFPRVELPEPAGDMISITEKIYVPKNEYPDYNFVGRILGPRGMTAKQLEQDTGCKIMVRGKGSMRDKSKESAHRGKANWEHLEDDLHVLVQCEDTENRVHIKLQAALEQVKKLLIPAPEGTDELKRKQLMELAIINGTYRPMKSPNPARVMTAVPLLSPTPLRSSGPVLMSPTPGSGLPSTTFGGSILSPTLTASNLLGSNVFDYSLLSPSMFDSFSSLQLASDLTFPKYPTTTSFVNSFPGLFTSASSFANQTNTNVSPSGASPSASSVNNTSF
# Keap1-Nrf2 PPI = Keap1-Nrf2 (human) interaction inhibition. Q14145. Keap1 Kelch-Nrf2 peptide fluorescence polarization, 1536-well. inhibition, % at 9.4 µM. 340,000 compounds, 0.15% hits. AID 504523; in the data active = inhibition above about 12%; inconclusive = no clear call, values can overlap the other calls; inactive = below about 7.3%;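 also: human Keap1 Kelch domain with fluorescein labeled Nrf2 9mer peptide probe; higher means more block of Keap1 binding to Nrf2 peptide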
# LANA DNA inh = blocks KSHV LANA C-terminal domain binding to DNA; 340,000 compounds, 0.078% hits; inhibition, % at 9 µM; MBP-C-LANA/FAM-LBS DNA binding, fluorescence polarization;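 active = highest replicate inhibition at or above 60% at 9 µM, even if other replicates fall short; inactive = all replicates below 60% inhibition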
# BCLXL inh confirm = counter-screen for MCL1 inhibitors: confirmation of human Bcl-xL inhibitors; GST-Bcl-xL / FITC-Bim BH3 peptide FP binding; inhibition, % at 10.9 µM; AID 2166; 1,700 compounds, 54% hits; shares compounds with MCL1-BIM inh;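 active = inhibition above a cutoff equal to the mean inhibition of all tested compounds plus 3 SD, cut at about 30% in these data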
# MCL1 inh confirm = confirmation of human MCL1 and BIM-BH3 interaction inhibitors; shares compounds with MCL1-BIM inh; GST-MCL1 / FITC-Bim-BH3 fluorescence polarization; inhibition, % at 10.9 µM; 1,700 compounds, 61% hits;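 active = inhibition above the average of all tested compounds plus 3 SD, cut at about 40% in these data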
# GLD1 RNA confirm = GLD-1 TGE RNA interaction inhibition, confirmation | shares compounds with GLD-1 TGE inh | GLD-1/FL-TGE RNA fluorescence polarization, biochemical | inhibition, % at 5.96 µM | 550 compounds, 10% hits | AID 2459;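 active = average inhibition across triplicates above the hit cutoff set in the primary screen, cut at about 32% in these data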
# Keap1 TSA = Keap1 (human) Kelch domain binding; shares compounds with Keap1-Nrf2 PPI; Keap1 Kelch thermal shift, delta Tm; hits give high values; max delta Tm, degrees C; 400 compounds, 8% hits; AID 651823; in the data active = max delta Tm above about 0.48 degrees C
# Dye-only ctr = shifts Sypro Orange melt without protein, a false positive; AID 651858; Sypro Orange dye-only thermal melt, no protein, delta Tm; top dose 26 µM; 140 tested, under 10 active; delta Tm, degrees C (concentration not given with the values); shares compounds with Keap1-Nrf2 PPI;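 active = at highest dose tested, delta Tm positive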
# eLon confirm = E. coli Lon inhibition confirmation. purified E. coli Lon, fluorescence polarization. AID 602230. 1,400 compounds, 31% hits. shares compounds with E coli Lon inh. inhibition, % at 7.94 µM; in the data active = inhibition above about 16%
# A number is an active result; n = inactive; u = inconclusive; x = no result shown; + = active, no number.
SMILES,BCLXL inh,E coli Lon inh,MCL1-BIM inh,GLD-1 TGE inh,Keap1-Nrf2 PPI,LANA DNA inh,BCLXL inh confirm,MCL1 inh confirm,eLon confirm,others
CCc1ccc(N2C(=O)CC(Cn3nc(C)cc3C)C2=O)cc1 (stereo unspecified),n,n,n,n,n,n,x,x,x,
O=C(O)CCNC1CCCCC1,n,n,n,n,n,n,x,x,x,
CC1CC=C2C(C#N)=C(N)C(C#N)(C#N)C(c3cccs3)C2C1 (stereo unspecified),92,42,96,70,n,n,52,68,16,
CN(C)c1ccc(C=C2SC(=S)N(Cc3ccco3)C2=O)cc1,x,n,x,x,x,x,x,x,x,
CC1(C)CC(=O)C2=C(C1)OC(N)=C(C#N)[C@@H]2c1ccccc1[N+](=O)[O-],163,53,194,113,39,n,36,46,n,Keap1 TSA=n;Dye-only ctr=n
O=Cc1c(N2CCN(CCO)CC2)nc2ccccn2c1=O,60,41,69,41,n,n,54,77,n,GLD1 RNA confirm=n
Cc1nnc(NC(=O)CSc2nnc(-c3ccco3)n2C(C)C)s1,n,n,n,n,n,n,x,x,x,
CCC(CC)C(=O)N(C)c1c(C)nc2c(OCC=C(C)C)cccn12,x,n,x,x,x,x,x,x,x,
C=CCn1c(Cn2c(-c3cnccn3)nc3ccccc32)nc2ccccc21,x,n,x,x,x,x,x,x,x,
Cc1nnc2c3ccccc3c(-c3ccc(O)cc3)nn12,n,n,n,n,n,n,x,x,x,
CN1CCCc2cc3c(C(F)(F)F)cc(=O)oc3nc21,155,27,168,125,u,n,141,174,103,
CN(C)CCN(C)Cc1c2ccccc2c(CN(C)CCN(C)C)c2ccccc12,172,125,189,123,19,n,77,102,47,Keap1 TSA=n;Dye-only ctr=n
COc1ccc(-n2c(N)c(C(=O)Nc3c(C)n(C)n(-c4ccccc4)c3=O)c3nc4ccccc4nc32)cc1,n,n,n,n,n,n,x,x,x,
CCc1nc2c(OCCOc3ccc(F)cc3)cccn2c1N(C=O)Cc1ccc(OC)cc1,x,n,x,x,x,x,x,x,x,
CN1CCN(c2ncnc3c2ncn3[C@H]2CN(Cc3ccc4c(c3)OCO4)C[C@@H](CO)O2)CC1,x,n,x,x,x,x,x,x,x,
N#Cc1ccc(NC(=S)NC(=O)C2CC2)cc1,x,n,x,x,x,x,x,x,x,
CC1CC(C)CN(C(=O)Cn2nnc(-c3ccccc3)n2)C1 (stereo unspecified),n,n,n,n,n,n,x,x,x,
COc1cccc(-c2cccc(NC(=O)C3CCN(Cc4ccon4)CC3)c2)c1,n,n,n,n,n,n,x,x,x,
O=C(COC(=O)c1cc(-c2cccc3ccccc23)nc2ccccc12)NC1CCS(=O)(=O)C1 (stereo unspecified),152,178,185,97,n,n,63,80,n,
Cc1nc2ccccc2n2c(O)c(CC(=O)O)cc12,+,148,+,137,22,n,190,+,119,Keap1 TSA=0.46
CCOC(=O)CNc1ccc2c(c1)OCO2,154,65,176,84,22,n,n,n,n,
CCc1cc(C(=O)Nc2ccc(OC)nc2)sc1C,111,50,118,85,n,n,108,130,n,
Nc1c(C(=O)NC2CC2)c2nc3ccccc3nc2n1-c1ccc2c(c1)OCO2,42,19,61,n,n,n,35,42,31,
Cc1cc(C(=O)N[C@H](c2ccccc2)[C@@]2(C)C[C@@H]2[C@@H](C)C(=O)Nc2ccc3ccccc3c2)n(C)n1,n,n,n,n,n,n,x,x,x,
COCCN1CN(S(=O)(=O)c2ccccc2)c2nc3ccccc3nc21,62,26,55,59,n,n,31,43,n,GLD1 RNA confirm=n
SMILES,BCLXL inh,E coli Lon inh,MCL1-BIM inh,GLD-1 TGE inh,Keap1-Nrf2 PPI,LANA DNA inh,BCLXL inh confirm,MCL1 inh confirm,eLon confirm,others
Nc1cnccc1C(=O)O,107,131,125,98,n,n,144,174,80,
COCCNc1nc(NCCN2CCNC2=O)c2sccc2n1,x,n,x,x,x,x,x,x,x,
Cc1cc(C)c(OCC(=O)OCC(=O)N2c3ccccc3CC2C)c(C)c1 (stereo unspecified),n,n,n,n,n,n,x,x,x,
Cc1cccc2sc(NC(=O)C3c4ccccc4Oc4ccccc43)nc12,n,n,n,n,n,n,x,x,x,
N=C1CCC(=N)c2c1c(O)c1ccccc1c2O,125,29,150,107,n,n,119,144,44,
O=C1CCN2C=Nc3cccc4ccc1c2c34,+,+,+,169,140,152,192,+,+,
CN1CCc2c(sc3c2C(=O)NC(c2ccccn2)N3)C1 (stereo unspecified),64,24,66,37,n,n,41,52,n,
O=C(CN(C(=O)Cn1nnc(-c2ccc(F)cc2)n1)c1cccc(F)c1)NC1CCCC1,n,n,n,n,n,n,x,x,x,
CCCCc1ccc(NC(=O)CSC2=NN3CCCC(=O)N=C3S2)cc1,n,n,n,n,n,n,x,x,x,
CC(OC(=O)c1ccc2c(=O)n3c(nc2c1)CCCCC3)C(=O)Nc1ncc(Cl)cc1Cl (stereo unspecified),n,n,n,n,n,n,x,x,x,
O=C(COc1cccnc1[N+](=O)[O-])Nc1ncc(Cl)cc1Cl,64,18,78,n,n,n,61,98,n,
COc1cc(C2C(C#N)=C(N)OC3=C2C(=O)CC(C)(C)C3)c([N+](=O)[O-])cc1OC (stereo unspecified),+,34,+,154,n,n,64,82,19,
COCC1CCN(Cc2c(C(=O)N3CCN(C4CCCCC4)CC3)nc3ccccn23)C1 (stereo unspecified),52,26,57,n,n,n,n,n,n,
CCC(CC)C(=O)Nc1cc(Cl)ccc1C,n,x,n,n,x,x,x,x,x,
COC(=O)c1ccc2c(c1)SC1=C(CCCC1=O)N2,148,35,177,96,n,n,118,161,100,GLD1 RNA confirm=48
